Experimental data reported in a collection of fitness landscapes (doi:10.1016/j.celrep.2020.107928).
Over roughly 81,000 sequences, “one-hybrid fitness for binding parS DNA” has its median near -0.17; the highest 2% begin near 0.51. Shown is part of a subset that was picked to be rich in the highest values.

B1: Caulobacter ParB omega fusion; a variant is named by its letters at X, in order, B8GW30 (parent)
chain: MESVVVGEPGMSEGRRGLGRGLSALLGEVDAAPAQAPGEQLGGSREAPIEILQRNPDQPRRTFREEDLEDLSNSIREKGVLQPILVRPSPDTAGEYQIVAGERAWRAAQRAGLKTVPIMVRELDDLAVLEIGIIENVQRADLNVLEEALSYKVLMEKFERTQENIAQTIGKSXSHVANXMRLLXLPDEVQSYLVSGELTAXHARAIAAAADPVALAKQIIEGGLSVRETEALARKAPNLSAGKSKGGRPPRVKDTDTQALESDLSSVLGLDVSIDHRGSTGTLTITYATLEQLDDLCNRLTRGI

Variants of: B1
Assay: one-hybrid fitness for binding parS DNA (scaled: cognate 1, non-cognate 0); higher = stronger binding
Conditions: with parS DNA site
Method in brief: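 Fitness here means the log change in variant-to-wild-type read ratio between plasmids sequenced before and after selection. That scale was set so cognate equals 1 and non-cognate equals 0. The selection was a bacterial one-hybrid screen of Caulobacter ParB libraries, four specificity codons randomised, in E. coli USO carrying a HIS3 reporter with the site 19 bp from the promoter, grown 48 hours at 37°C on M9-minus-histidine with 0.1 mM IPTG and 5 mM 3-AT.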

one-hybrid fitness for binding parS DNA, 0.981:
RVIS

one-hybrid fitness for binding parS DNA, 0.949:
RYDC

one-hybrid fitness for binding parS DNA, 0.625:
RTPC

one-hybrid fitness for binding parS DNA, 0.262:
RTYW

one-hybrid fitness for binding parS DNA, 0.917:
RNKC

one-hybrid fitness for binding parS DNA, ≤ 0.2:
PNCQ
QNHC
CLSL
SSKF
VNMC
RMFR
RMAK
MTRT
LSYV
LACS
RKDP
RKDD
RKNH
QQTE
TVLW
QYWT
AHYS
RWFM
RWAP
RWAH
RWFR
HYMG
CCLT
HCNG
RVAD
RVAP
RVFR
YKSS
DLKY
KPVK
RTVF
RTDF
RPKF
RWHR
RPGM
VKLS
EMNC
QAGG
VSVK
LNGG
RVPP
RVID
RVPD
RVIP
PTIM
CNLM
LLRY
EDTE
RSYR
RSDF
RSNK
RDNG
RPNG
REDG
YWPS
CLAE
DVPP
PLMI
HVLG
AYDG
RDDG
RPDG
EYDG
SQTL
RKIF
RDIC
RSIH
RPIC
ARLT
THAD
PYVA
HQCG
HLKN
RHIN
RNKP
RNKD
RNVR
RNVF
IKLC
LQAE
IYHY
VEVT
NPKT
ITLC
ARFV
RIVR
RIKK
HGLV
DGHT
QIRE
RTPF
QSQK
CSYS
TQQS
RYNP
PYET
QEHT
KIRI
THLT
CDLR
NINA
GNPS
RCND
VLGC
NLPL
PQIT
SCSQ
QQAG
RKIH
RKPP
RKPD
MVDG
KIKY
NDWV
VADQ
INHN
RPKW
RTDW
NNGS
PVIL
PSIS
TSQY
PQCN
RTDP
RTNH
RTDD
MGVN
DGDV
WCVR
CTRY

one-hybrid fitness for binding parS DNA, 0.782:
RAIC

one-hybrid fitness for binding parS DNA, 0.35:
RSKF

one-hybrid fitness for binding parS DNA, 0.327:
RKNN

one-hybrid fitness for binding parS DNA, 0.906:
RCIC

one-hybrid fitness for binding parS DNA, 0.812:
RVPS

one-hybrid fitness for binding parS DNA, 0.488:
RKPC

one-hybrid fitness for binding parS DNA, 1:
RSNG

one-hybrid fitness for binding parS DNA, 0.354:
SEHQ

one-hybrid fitness for binding parS DNA, 0.968:
RTNG

one-hybrid fitness for binding parS DNA, 0.811:
RKIC

one-hybrid fitness for binding parS DNA, 0.946:
RIVG

one-hybrid fitness for binding parS DNA, 0.651:
RHIC

one-hybrid fitness for binding parS DNA, 0.6:
RWFC

one-hybrid fitness for binding parS DNA, 0.86:
RYNC

one-hybrid fitness for binding parS DNA, 0.55:
RIDA

one-hybrid fitness for binding parS DNA, 0.994:
RMAC

one-hybrid fitness for binding parS DNA, 0.972:
RVFC

one-hybrid fitness for binding parS DNA, 0.991:
RSYG

one-hybrid fitness for binding parS DNA, 0.552:
RKPG

one-hybrid fitness for binding parS DNA, 0.718:
RSIC

one-hybrid fitness for binding parS DNA, 0.269:
RSIN

one-hybrid fitness for binding parS DNA, 0.599:
RNVC

one-hybrid fitness for binding parS DNA, 0.766:
RKNS

one-hybrid fitness for binding parS DNA, 0.982:
RVAC

one-hybrid fitness for binding parS DNA, 0.223:
RYDQ

one-hybrid fitness for binding parS DNA, 0.253:
RNEA
RMAF

one-hybrid fitness for binding parS DNA, 0.935:
RTDG

one-hybrid fitness for binding parS DNA, 0.542:
RTRW

one-hybrid fitness for binding parS DNA, 0.596:
RINA

one-hybrid fitness for binding parS DNA, 0.279:
RTIM

one-hybrid fitness for binding parS DNA, 0.218:
RTVW

one-hybrid fitness for binding parS DNA, 0.418:
RTIY

one-hybrid fitness for binding parS DNA, 0.303:
RVFF

one-hybrid fitness for binding parS DNA, 0.233:
RSYF

one-hybrid fitness for binding parS DNA, 0.734:
RTKF

one-hybrid fitness for binding parS DNA, 0.627:
RTRF

one-hybrid fitness for binding parS DNA, 0.485:
RAPC

one-hybrid fitness for binding parS DNA, 0.912:
RTIC

one-hybrid fitness for binding parS DNA, 0.84:
RSDG

one-hybrid fitness for binding parS DNA, 0.451:
RIKN

one-hybrid fitness for binding parS DNA, 0.302:
RENG

one-hybrid fitness for binding parS DNA, 0.378:
RIVF

one-hybrid fitness for binding parS DNA, 0.364:
RYNN

one-hybrid fitness for binding parS DNA, 0.966:
RMFC
RCNG

one-hybrid fitness for binding parS DNA, 0.886:
RKDS

one-hybrid fitness for binding parS DNA, 0.855:
RKIG

one-hybrid fitness for binding parS DNA, 0.209:
RAIM

one-hybrid fitness for binding parS DNA, 0.541:
RCKF

one-hybrid fitness for binding parS DNA, 0.322:
RKIN

one-hybrid fitness for binding parS DNA, 0.459:
RMFN

one-hybrid fitness for binding parS DNA, 0.422:
RYDY

one-hybrid fitness for binding parS DNA, 0.959:
RCDG
RIKG

one-hybrid fitness for binding parS DNA, 0.367:
RHPC

one-hybrid fitness for binding parS DNA, 0.259:
RTYF

one-hybrid fitness for binding parS DNA, 0.668:
RTKW

one-hybrid fitness for binding parS DNA, 0.721:
RWAC

one-hybrid fitness for binding parS DNA, 0.403:
RTNF
